# Assay results reported in the supplement of paper PMC9135407.
# “And” between values parts separate entries of the source, which are not always exact repeats. Identical values can stand only once. Counter-ions that a name gives are not always drawn. About 620 (11%) of roughly 5,800 compounds showed activity. This is one part of a sample in which actives are shown more often than they occur. Values without a mark were called inactive.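 The calls were made as follows: active = score above a cut-off or among the top three wells of a plate; in these data no inactive exceeds 0.85.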
# Tested on: primary human hepatic stellate cells (donor 1)
# Experiment: scaled lipid accumulation score (0 = DMSO-like, 1 = nortriptyline-like); higher = stronger HSC inactivation (lipid re-accumulation), active = hit call of the paper
# Conditions: 48 h
# [1] = library stock concentration: 10 mM
# [2] = library stock concentration: 3.33 mM
# [3] = library stock concentration: 1 mM
# [4] = library stock concentration: 80 uM
# [5] = library stock concentration: 400 uM
# [6] = library stock concentration: 2 mM
structure (smiles),measurement,setting,value
Nc1cc2c(ncn2CCOCP(=O)(O)O)c(=O)[nH]1 [PMEG hydrate],scaled lipid accumulation score,[1],≤ -0.055
COC1=C2C[C@@H](C)C[C@H](OC)[C@H](O)[C@@H](C)/C=C(\C)[C@H](OC(N)=O)[C@@H](OC)/C=C\C=C(/C)C(=O)NC(=CC1=O)C2=O [Geldanamycin],scaled lipid accumulation score,[2],0.54
same,scaled lipid accumulation score,library stock concentration: 8.9 mM,0.573
same,scaled lipid accumulation score,[1],0.493
C=CCNC1=C2C[C@@H](C)C[C@H](OC)[C@H](O)[C@@H](C)C=C(C)[C@H](OC(N)=O)[C@@H](OC)C=CC=C(C)C(=O)NC(=CC1=O)C2=O [17-AAG (Tanespimycin)],scaled lipid accumulation score,[1],0.873 (active)
C=CCNC1=C2C[C@@H](C)C[C@H](OC)[C@H](O)[C@@H](C)/C=C(\C)[C@H](OC(N)=O)[C@@H](OC)/C=C\C=C(/C)C(=O)NC(=CC1=O)C2=O [17-AAG (Tanespimycin)],scaled lipid accumulation score,[2],0.613
CO[C@H]1/C=C\C=C(/C)C(=O)NC2=CC(=O)C(NCCN(C)C)=C(C[C@@H](C)C[C@H](OC)[C@H](O)[C@@H](C)/C=C(\C)[C@@H]1OC(N)=O)C2=O [17-DMAG (Alvespimycin) HCl],scaled lipid accumulation score,[2],0.404
CO[C@H]1C=CC=C(C)C(=O)NC2=CC(=O)C(NCCN(C)C)=C(C[C@@H](C)C[C@H](OC)[C@H](O)[C@@H](C)C=C(C)[C@@H]1OC(N)=O)C2=O.Cl [17-DMAG (Alvespimycin) HCl],scaled lipid accumulation score,[1],1.24 (active)
CCCCC[C@H](O)/C=C/[C@@H]1[C@@H](C/C=C/CCCC(=O)O)[C@H](O)C[C@H]1O [5-trans Prostaglandin F2.beta.],scaled lipid accumulation score,[3],≤ 0
O=C1OC(O)C(c2cc3ccccc3s2)=C1Br (stereo not drawn),scaled lipid accumulation score,[3],0.04
O=C1O/C(=C/Br)CC[C@H]1c1cccc2ccccc12 [(S)-Bromoenol lactone],scaled lipid accumulation score,[3],0.103
COc1cc(C(=O)NCCCCCC(=O)O)cc(OC)c1OC [Capobenic acid],scaled lipid accumulation score,library stock concentration: 6.1 mM,≤ 0
COc1cc(OC)c(C(=O)CCCN2CCCC2)c(OC)c1,scaled lipid accumulation score,[1],≤ 0
COc1cc(C(=O)OCCCN2CCCN(CCCOC(=O)c3cc(OC)c(OC)c(OC)c3)CC2)cc(OC)c1OC.Cl.Cl,scaled lipid accumulation score,[1],0.84 (active)
COc1cc(C(=O)OCCC[NH+]2CCC[NH+](CCCOC(=O)c3cc(OC)c(OC)c(OC)c3)CC2)cc(OC)c1OC.[Cl-].[Cl-] [Dilazep hydrochloride],scaled lipid accumulation score,[1],0.951 (active)
COc1cc(C(=O)N2CCOCC2)cc(OC)c1OC [Trimetozine],scaled lipid accumulation score,library stock concentration: 7.1 mM,≤ 0
COc1cc(OC)c(C(=O)CCCN2CCCC2)c(OC)c1 [Buflomedil hydrochloride],scaled lipid accumulation score,,0.025
COc1cc(C(=O)OCCCN2CCCN(CCCOC(=O)c3cc(OC)c(OC)c(OC)c3)CC2)cc(OC)c1OC [Dilazep dihydrochloride],scaled lipid accumulation score,,0.164
COc1cc(N)c(Cl)cc1C(=O)OCCCN1CCCCC1,scaled lipid accumulation score,[1],0.126
COc1cc(OC)c(C(=O)CCCN2CCCC2)c(OC)c1 [Buflomedil HCl],scaled lipid accumulation score,[2],≤ 0
same,scaled lipid accumulation score,[1],≤ 0
COc1cc(N)c(Cl)cc1C(=O)OCCN1CCCCC1,scaled lipid accumulation score,[1],≤ -0.007
COc1cc(C(=O)OCCCN2CCCN(CCCOC(=O)c3cc(OC)c(OC)c(OC)c3)CC2)cc(OC)c1OC.Cl.Cl [Dilazep dihydrochloride],scaled lipid accumulation score,[1],1.06 (active)
CC1(C)CCCC2(C)C1CCC1(C)OC(=O)CC12 (stereo not drawn) [Sclareolide],scaled lipid accumulation score,[2],≤ 0
same,scaled lipid accumulation score,[1],0.09
NC(=O)c1ccc(N(C(N)=O)c2c(F)cccc2F)nc1-c1ccc(F)cc1F,scaled lipid accumulation score,[4],≤ -0.001
same,scaled lipid accumulation score,[5],≤ -0.001 and ≤ -0.005
same,scaled lipid accumulation score,[6],≤ -0.001 and 0.083
same,scaled lipid accumulation score,[2],≤ 0
same,scaled lipid accumulation score,[1],≤ 0 and 0.012 and ≤ -0.005
CCCCC[C@H](O)/C=C/[C@H]1[C@H](O)CC(=O)[C@@H]1C/C=C\CCCC(=O)NC(CO)CO [Prostaglandin E2 serinol amide],scaled lipid accumulation score,[3],≤ 0
CCN[C@@H]1C[C@H](N)[C@@H](O[C@H]2OC(CN)=CC[C@H]2N)[C@H](O)[C@H]1O[C@H]1OC[C@](C)(O)[C@H](NC)[C@H]1O [Netilmicin sulfate],scaled lipid accumulation score,library stock concentration: 3 mM,≤ 0
CC1=C(/C=C/C(C)=C\C=C\C(C)=C\C(=O)O)C(C)(C)CCC1 [9-cis Retinoic acid],scaled lipid accumulation score,[3],≤ -0.021
NC1C=CC=C(C(=O)O)C1 (stereo not drawn) [Gabaculine hydrochloride],scaled lipid accumulation score,[1],≤ 0
CCCCC[C@H](O)/C=C/C1=C(CCCCCCC(=O)O)C(=O)CC1 [Prostaglandin B1],scaled lipid accumulation score,[3],≤ 0 and ≤ -0.021
O=C(NC[C@H]1CN(c2ccc(N3CCOCC3=O)cc2)C(=O)O1)c1ccc(Cl)s1 [Rivaroxaban],scaled lipid accumulation score,[2],≤ 0
same,scaled lipid accumulation score,[1],≤ 0
Cc1ccccc1N=Nc1ccc(NC(=O)c2ccnn2C)c(C)c1,scaled lipid accumulation score,[1],≤ -0.006
CCN(CC)CCNC(=O)c1c(C)[nH]c(/C=C2\C(=O)Nc3ccc(F)cc32)c1C [Sunitinib malate],scaled lipid accumulation score,[4],≤ -0.009
same,scaled lipid accumulation score,[5],≤ -0.009
same,scaled lipid accumulation score,[1],≤ -0.07 and 0.421
CCN(CC)CCNC(=O)c1c(C)[nH]c(/C=C2\C(=O)Nc3ccc(F)cc32)c1C [Sunitinib Malate],scaled lipid accumulation score,[2],0.775
same,scaled lipid accumulation score,[1],0.432
"Cc1[nH]c(/C=C2\C(=O)Nc3ccccc32)c(C)c1CCC(=O)O [SU-6668 (TSU-68, Orantinib) (0.4 mM)]",scaled lipid accumulation score,[5],0.175
CCN(CC)CCNC(=O)c1c(C)[nH]c(/C=C2\C(=O)Nc3ccc(F)cc32)c1C,scaled lipid accumulation score,[5],0.189
same,scaled lipid accumulation score,[1],0.43
"Cc1[nH]c(/C=C2\C(=O)Nc3ccccc32)c(C)c1CCC(=O)O [TSU-68 (SU6668, Orantinib)]",scaled lipid accumulation score,[2],≤ 0
same,scaled lipid accumulation score,[1],≤ 0
CCN(CC)CCNC(=O)c1c(C)[nH]c(/C=C2\C(=O)Nc3ccc(F)cc32)c1C.O=C(O)C[C@H](O)C(=O)O,scaled lipid accumulation score,[6],1.66 (active)
"Cc1[nH]c(/C=C2\C(=O)Nc3ccccc32)c(C)c1CCC(=O)O [SU-6668 (TSU-68, Orantinib) (2 mM)]",scaled lipid accumulation score,[6],0.047
CCN(CC)CCNC(=O)c1c(C)[nH]c(/C=C2\C(=O)Nc3ccc(F)cc32)c1C.O=C(O)C[C@H](O)C(=O)O [Sunitinib malate],scaled lipid accumulation score,[6],0.997 (active)
"Cc1[nH]c(/C=C2\C(=O)Nc3ccccc32)c(C)c1CCC(=O)O [SU-6668 (TSU-68, Orantinib) (10 mM)]",scaled lipid accumulation score,[1],0.012
CCN(CC)CCNC(=O)c1c(C)[nH]c(/C=C2\C(=O)Nc3ccc(Cl)cc32)c1C,scaled lipid accumulation score,[2],0.556
CCOC(=O)c1c(C)[nH]c(/C=C2\C(=O)Nc3ccccc32)c1C [VEGF Receptor 2 Kinase Inhibitor I],scaled lipid accumulation score,[2],≤ 0
Cc1[nH]c(/C=C2\C(=O)Nc3ccccc32)c(C)c1CCC(=O)O,scaled lipid accumulation score,[1],0.019
CCC=CCC=CCC=CCC=CCCCCCCC(=O)O [.omega.-3 Arachidonic Acid],scaled lipid accumulation score,[3],≤ 0
CCN(CC)CCN(Cc1ccc(-c2ccc(C(F)(F)F)cc2)cc1)C(=O)Cn1c(SCc2ccc(F)cc2)nc(=O)c2c1CCC2,scaled lipid accumulation score,[2],0.746
same,scaled lipid accumulation score,[1],0.058
COc1ccc(-c2coc3cc(O)ccc3c2=O)cc1 [Formononetin],scaled lipid accumulation score,[2],≤ 0
same,scaled lipid accumulation score,[1],≤ 0 and ≤ -0.027
Nc1ccc2cn[nH]c2c1,scaled lipid accumulation score,[1],≤ 0
CC(C)(CO)[C@@H](O)C(=O)NCCC(=O)NCCSSCCNC(=O)CCNC(=O)[C@H](O)C(C)(C)CO,scaled lipid accumulation score,[1],≤ 0
COC(=O)C1=C(C)NC(C)=C(C(=O)OCCCN2CCC(c3ccccc3)(c3ccccc3)CC2)[C@H]1c1cccc([N+](=O)[O-])c1 [(S)-(+)-Niguldipine hydrochloride],scaled lipid accumulation score,[1],≤ -0.006
COC(=O)C1=C(C)NC(C)=C(C(=O)OCCCN2CCC(c3ccccc3)(c3ccccc3)CC2)[C@H]1c1cccc([N+](=O)[O-])c1 [Niguldipine],scaled lipid accumulation score,library stock concentration: 7.7 mM,≤ -0.021
Cl.N#Cc1ccc2[nH]cc(CCCCN3CCN(c4ccc5oc(C(N)=O)cc5c4)CC3)c2c1 [Vilazodone HCl],scaled lipid accumulation score,[1],1.1 (active)
N#Cc1ccc2[nH]cc(CCCCN3CCN(c4ccc5oc(C(N)=O)cc5c4)CC3)c2c1 [Vilazodone HCl],scaled lipid accumulation score,[2],0.512
Cc1c(C(=O)N(C)C2CCCCC2)sc2nc3ccc(N)cc3n12,scaled lipid accumulation score,[1],0.01
O=C(Nc1ccc2[nH]nc(-c3ccncc3)c2c1)[C@@H]1CCN(CC(=O)N2CCN(c3ccc(-c4ncccn4)cc3)CC2)C1 [listing 1 of 2 here],scaled lipid accumulation score,[4],≤ -0.001
same,scaled lipid accumulation score,[5],≤ -0.001
same,scaled lipid accumulation score,[6],≤ -0.001
O=C(Nc1ccc2[nH]nc(-c3ccncc3)c2c1)[C@@H]1CCN(CC(=O)N2CCN(c3ccc(-c4ncccn4)cc3)CC2)C1 [listing 2 of 2 here],scaled lipid accumulation score,[1],0.909 (active)
O=C(Nc1ccc2[nH]ncc2c1)C1CCC1 [Rhodblock 6],scaled lipid accumulation score,[1],0.092
O=C(OC[C@H]1O[C@@H](OC(=O)c2cc(O)c(O)c(OC(=O)c3cc(O)c(O)c(O)c3)c2)[C@H](OC(=O)c2cc(O)c(O)c(OC(=O)c3cc(O)c(O)c(O)c3)c2)[C@@H](OC(=O)c2cc(O)c(O)c(OC(=O)c3cc(O)c(O)c(O)c3)c2)[C@@H]1OC(=O)c1cc(O)c(O)c(OC(=O)c2cc(O)c(O)c(O)c2)c1)c1cc(O)c(O)c(OC(=O)c2cc(O)c(O)c(O)c2)c1 [Tannic acid],scaled lipid accumulation score,[1],≤ -0.027
